Compounds with a hit are over-represented: about 2.4% of the library has one in this group of screens.
POLH inh – qHTS for Inhibitors of Polymerase Eta; recombinant Pol eta, fluorescent DNA replication assay; Potency, µM (doses to about 114 µM), without a hit: top-dose activity change, negative = inhibition, usual class: inhibitors; hit rate 1.2% among 390,000; AID 588591, 2011; further: on the % scale 0 is the no-effect control and ±100 the full control effect
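Fluorescent replication assay: 50 nM final substrate added after a 15 min room-temperature compound preincubation with 10 nM enzyme. Signal taken at 0 min and again at 10 min.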
FEN1 inh-1 – qHTS Assay for the Inhibitors of Human Flap endonuclease 1 (FEN1); P39748; Recombinant FEN1 flap cleavage, fluorescence, 15 min; Potency, µM (titrated, usually from 114 µM), without a hit: at the highest dose activity change, negative = inhibition, usual class: inhibitors; hit rate 0.35% among 390,000; further: on the % scale 0 is the no-effect control and ±100 the full control effect; nearly all actives have a fitted effect of over 65% in size
Target sequence (P39748 whole entry, looked up): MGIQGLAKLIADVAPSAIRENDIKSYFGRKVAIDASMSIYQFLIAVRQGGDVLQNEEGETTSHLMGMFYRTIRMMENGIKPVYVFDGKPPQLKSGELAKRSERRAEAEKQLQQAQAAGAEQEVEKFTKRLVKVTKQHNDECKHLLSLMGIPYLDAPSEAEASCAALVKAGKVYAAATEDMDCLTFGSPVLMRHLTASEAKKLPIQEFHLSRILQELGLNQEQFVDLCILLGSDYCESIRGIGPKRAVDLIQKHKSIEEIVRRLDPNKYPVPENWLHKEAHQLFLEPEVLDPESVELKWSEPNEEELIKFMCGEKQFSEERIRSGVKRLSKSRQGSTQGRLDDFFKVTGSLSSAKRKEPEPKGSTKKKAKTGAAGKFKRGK
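Concentration–response screening of FEN1 (10 nM): 15 min compound preincubation at room temperature, reaction started with 50 nM substrate and read at 0 and 15 min. Corrected, normalized data were fitted by a four-parameter Hill equation.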
Pol kappa inh – qHTS for Inhibitors of Polymerase Kappa; Potency, µM (titrated, usually from 107 µM), for inactives: top-dose activity, negative = inhibition, most hits filed as inhibitors; purified Pol kappa, fluorescent DNA synthesis assay, 10 min; hit rate 0.53% among 400,000; DNA polymerase kappa (Homo sapiens), Q9UBT6; further: on the % scale 0 is the no-effect control and ±100 the full control effect
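Enzyme at 10 nM met test compounds for 15 min at room temperature. Substrate addition (50 nM final) began the reaction, which was monitored by fluorescence at 0 and 10 min.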
WRN helicase inh – qHTS for Inhibitors of WRN Helicase; Bifunctional 3'-5' exonuclease/ATP-dependent helicase WRN (Homo sapiens), Q14191; WRN helicase unwinding, fluorescent forked duplex, kinetic; Potency, µM (series often up to 114 µM), for inactives: at the top dose activity change, negative = inhibition, usual class: inhibitors; hit rate 0.46% among 360,000; further: on the % scale 0 is the no-effect control and ±100 the full control effect; nearly all actives have a fitted effect of over 55% in size
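Screening of the MLSMR collection measured strand separation of a quenched forked DNA duplex (100 nM) by 20 nM WRN with 2 mM ATP, all final. Compounds were preincubated with enzyme 15 min at room temperature.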
POLI inh – qHTS for Inhibitors of Polymerase Iota | DNA polymerase iota (Homo sapiens), Q9UNA4 | Pol iota fluorescent replication assay, 10 min | Potency, µM (top dose mostly 115 µM), inactives show at the top dose activity, negative = inhibition, most hits filed as inhibitors | hit rate 1% among 390,000
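Fluorescent replication assay read twice, at 0 min and 10 min after adding 50 nM (final) substrate. Enzyme (10 nM) and compounds were first incubated 15 min at room temperature; enzyme-free buffer wells were negative controls.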
Pol beta inh – qHTS Assay for Inhibitors of DNA Polymerase Beta. P06746. Pol beta primer extension/strand displacement, fluorescence kinetic. Potency, µM (series often up to 114 µM), without a hit: top-dose activity change, negative = inhibition, actives largely listed as inhibitors. hit rate 1.3% among 340,000. AID 485314, 2010; further: on the % scale 0 is the no-effect control and ±100 the full control effect
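Homogeneous kinetic assay of primer extension and strand displacement by 10 nM Pol beta, preincubated 15 min at room temperature with compound before 50 nM substrate (final) was added. Read at 0 and 10 min; four-parameter Hill fit.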
FEN1 inh-2 – qHTS Assay for the Inhibitors of FEN1: Confirmatory Assay for Cherry-picked Compounds. hit rate 79% among 880. FEN1 flap cleavage, TAMRA/BHQ2 fluorogenic DNA substrate. shares compounds with FEN1 inh-1. Potency, µM, usual class: inhibitors. AID 720498, 2013; further: nearly all actives have a fitted effect of over 60% in size
An asterisk follows results filed as active; ? = inconclusive; . = not tested or not shown; [ ] = remark or other dose. The call rests on the fitted dose curve; in most records, active means well fitted curve in the direction sought with a large enough effect; inconclusive means small, poorly fitted or top-dose-only effect, or another doubt; inactive means no such curve, though single readings can be large; an effect the other way counts as inactive or inconclusive. Potency means the concentration at half of the fitted maximal effect.

SMILES | POLH inh | FEN1 inh-1 | Pol kappa inh | WRN helicase inh | POLI inh | Pol beta inh | FEN1 inh-2
COc1ccc(Cn2c(-c3ccco3)nc3c(c(=O)c4ccccc4n3C)c2=O)cc1 | -13.3% | 22.4µM* | -6.1% | -0.9%[11.6 µM] | -25.3% | ? | 30.1*
NC(N)=Nc1nc(-c2ccccc2)c2cc(F)ccc2n1 | -2.6% | 79.4µM* | -18.0% | 15.1%[11.6 µM] | 20.0% | ? | 53.6*
O=C(O)CN(CC(=O)O)c1ccccc1OCCOc1ccccc1N(CC(=O)O)CC(=O)O | . | . | 11.1%[60.1 µM] | . | . | . | .
CCCOc1ccc(/C=C2/C(=O)ON=C2C)cc1OCC | -18.3% | -3.7% | -2.4% | -6.6% | 49.8% | 2.3% | .
COC1C(OC(=O)/C=C/C=C/C=C/C=C/C(=O)O)CCC2(CO2)C1C1(C)OC1CC=C(C)C (stereo unspecified) | . | . | -5.1%[60.1 µM] | . | . | . | .
O=C(O)c1ccc(-c2ccc(/C=N/Nc3ccc([N+](=O)[O-])cc3)o2)cc1 | 50.1µM* | -18.6% | -21.0% | ? | -18.4% | ? | 84.9*
COc1cccc(C2c3c(ncn(CCCN4CCOCC4)c3=N)Oc3ccc4ccccc4c32)c1 (stereo unspecified) | . | . | . | . | . | . | 37.9*
O=C(CSc1nc(-c2ccccc2)[nH]c1-c1ccccc1)Nc1ccc2c(c1)OCO2 | -19.1% | -9.6% | -4.6% | . | -2.5% | 3.9% | .
Cc1ccc2c(C(=O)CNc3nc(C)c(C)s3)c(C)[nH]c2c1 | . | -0.4% | -14.4% | . | 1.4% | . | .
COc1ccc(/C=C/C(=O)OCC(=O)Nc2cc(S(=O)(=O)N(C)C)ccc2Cl)cc1 | -20.8% | 17.5% | 0.4% | -4.8% | 23.2% | -12.3% | .
CN(C)CCN(C)Cc1c2ccccc2c(CN(C)CCN(C)C)c2ccccc12 | -12.5% | 50.1µM* | -11.2% | ? | 66.2% | -30.8% | ?
CN(C)CCNc1ccc(CO)c2oc3ccc(O)cc3c(=O)c12 | -6.7% | 35.5µM* | -21.4% | 7.4%[11.6 µM] | ? | . | 30.1*
O=C1NN(c2cccc(Br)c2)C(=O)/C1=C\c1ccc(O)cc1 | ? | -16.7% | -2.9% | ? | ? | ? | .
CC[n+]1ccc(/C=C/c2ccc(N(C)C)cc2)c2ccccc21 | ? | 39.8µM* | ? | 44.7µM* | -28.8% | 44.7µM* | 47.8*
Cc1ccc2c(C(=O)CNc3nccs3)c[nH]c2c1 | . | -4.3% | 6.4% | . | 17.8% | . | .
CCN1/C(=C\c2ccc3cc(C)ccc3[n+]2CC)Sc2cc(C)c(C)cc21 | ? | . | -28.7% | 44.7µM* | . | 50.1µM* | 8.49*
O=c1c2ccccc2c(/C=N/NS(=O)(=O)c2ccccc2)c(O)n1-c1ccccn1 | 5.9% | -4.0% | -22.5% | ? | ? | 33.1% | ?
CSCC[C@H](NC(=O)[C@H](CC(C)C)NC(=O)[C@H](CO)NC(=O)[C@H](CCC(=O)O)NC(=O)[C@H](CC(C)C)NC(=O)[C@H](Cc1ccc(O)cc1)NC(=O)[C@H](CCCCN)NC(=O)[C@H](CCCCN)NC(=O)[C@H](C)NC(=O)[C@H](CO)NC(=O)[C@H](CC(C)C)NC(=O)[C@H](CCC(N)=O)NC(=O)CNC(=O)[C@H](CC(C)C)NC(=O)[C@H](CC(C)C)NC(=O)[C@H](CCCCN)NC(=O)[C@H](CO)NC(=O)[C@H](Cc1ccccc1)NC(=O)[C@H](CC(=O)O)NC(=O)[C@H](CO)NC(=O)[C@@H](NC(=O)[C@H](Cc1ccccc1)NC(=O)[C@@H](NC(=O)CNC(=O)[C@H](CC(=O)O)NC(=O)[C@H](C)NC(=O)[C@@H](N)Cc1cnc[nH]1)C(C)C)[C@@H](C)O)C(N)=O | . | . | 19.4%[60.1 µM] | . | . | . | .
O=C1Nc2ccccc2Oc2cc([N+](=O)[O-])cc(Oc3ccccc3)c21 | ? | ? | -39.2% | ? | ? | ? | 84.9*
CCOC(=O)c1ccc2c(c1)n(CC)c(/C=C/N(C)c1ccccc1)[n+]2CC | -13.4% | -9.6% | -15.1% | 8.7% | 16.5% | -25.3% | .
Nc1ncnc2c1nc(Sc1ccc(Cl)cc1)n2[C@H]1OC2COP(=O)(O)O[C@@H]2C1O (stereo partly specified) | . | . | 5.8%[60.1 µM] | . | . | . | .
CC(=O)Nc1sc2c(c1-c1ccc3nc[nH]c3c1)CCNC2 | . | . | . | . | . | . | 37.9*
CC(=O)Nc1sc2c(c1-c1nc3ccccc3s1)CCOC2 | . | . | . | . | . | . | ?
O=C(COC(=O)c1ccc([N+](=O)[O-])s1)Nc1ncc(C(F)(F)F)cc1Cl | 35.5µM* | ? | -40.4% | -8.0%[57.1 µM] | ? | ? | 8.49*
